Test results: PubChem BioAssay (EPA / NIEHS)
Values joined by “and” are separate entries in the source; they are usually repeats but may differ in a detail not shown here. Equal values may be shown once. Inconclusive results are not listed. Some structures have more than one record in an assay (separate samples or runs), and their calls can disagree. Active and inactive are the calls of the source. How the source made its calls: active means hit-call score of the fitted dose curve at least 0.9, where 1 is the maximum; inconclusive means response in the unintended direction; inactive means score below 0.9.

experiment: CCTE_Shafer_MEA_dev_LDH: CCTE's Lactate Dehydrogenase Assay for Cytotoxicity in the Neural Network Formation Assay, Shafer Lab (AID 2284068);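 further: exposure for twelve days from plating with re-dosing on DIV 5 and 9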
Procedure: CCTE_Shafer_MEA_dev assay is conducted using Axion Biosystems 48 well microelectrode array (MEA) plates and Maestro recording system. Each well of the MEA plate contains a grid of 16 microelectrodes embedded in the culture surface. Electrically active cells, such as neurons, can be cultured over the electrodes, and electrical activity in these cells can be recorded extracellularly. The spontaneous firing of neurons is captured from each electrode on a microsecond timescale providing both temporally and spatially precise data. […] The CCTE_Shafer_MEA_dev assay uses primary cultures of rat cortical neurons. Recordings are made on days post-plating 5, 7, 9 and 12. As these cultures mature over time, neural networks develop functional activity and form cohesive networks in which electrical activity can be highly coordinated. CCTE_Shafer_MEA_dev_LDH is 1 of 19 assay components of the CCTE_Shafer_MEA_dev assay. It measures the lactate dehydrogenase enzyme activity using spectrophotometry.Data from the assay component CCTE_Shafer_MEA_dev_LDH was analyzed into 1 assay endpoint. This assay endpoint, CCTE_Shafer_MEA_dev_LDH, was analyzed in the positive analysis fitting direction relative to DMSO as the negative control and baseline of activity. Using a type of viability reporter, loss-of-signal activity can be used to understand cell viability.
On the day prior to culture, each well was coated thoroughly with 150 uL of 0.05% polyethyleneimine (PEI, Sigma Cat P3143) in 50 mM HEPES (Sigma Cat H7523) at a pH of 8. The plate was incubated at 37C for one hour. PEI was rinsed out with 500 uL of sterile water three times. Plates were stored at 4C until the day of culture. This culture was plated at a seeding density of 1.5 x 10^5 cells/well on a 48-well MEA plate, prepared as described above. Cells were administered via a 25 uL media/laminin ([…]; Sigma Cat L2020-1MG) drop directly onto the microelectrode array, as adding the cells with the laminin results in better attachment than pre-coating with laminin. After 2 hours, an additional 475 uL of cortical media was added and the cells returned to the incubator. Exposure starts at day 0 of plating and is continued over twelve days of network development until the experiment is terminated. Cells are fed with fresh medium on DIV 5 and 9, following the recordings on those days. The entire volume of media in the well is exchanged and any vehicle or compound treatment is renewed. Complete details are found in OP-NHEERL/ISTD/SBB/TJS/2015-03-r0 (available on request, email shafer.tim@epa.gov). Measurement of the electrical activity is non-invasive, and recordings can be made from the same plate over multiple different days of the culture. In cortical neurons, this allows for the measurement of extracellular action potentials over the period during which networks form in the MEA plate.

Structure (SMILES) | AC50 | outcome
CCC[CH2][Sn]([Cl])([CH2]CCC)[CH2]CCC | 0.0843 µM (active) | –
CC(C)COC(=O)c1ccccc1C(=O)OCC(C)C | 23.6 µM (active) | –
CC(C)(C)C(O)(CCc1ccc(Cl)cc1)Cn1cncn1 (stereo not drawn) | – | inactive
ClC1=C(Cl)C2(Cl)C3C(Cl)C=CC3C1(Cl)C2(Cl)Cl (stereo not drawn) | 2.98 µM (active) | –
Nc1cc(Cl)cc(C(=O)O)c1Cl | – | inactive
COC(=O)Nc1nc2ccccc2[nH]1 | 12.5 µM (active) | –
CCNS(=O)(=O)C(F)(F)C(F)(F)C(F)(F)C(F)(F)C(F)(F)C(F)(F)C(F)(F)C(F)(F)F | 8.58 µM (active) and 4.41 µM (active) | –
C1=Cc2cccc3cccc1c23 | – | inactive
COP(=S)(OC)SCN1C(=O)c2ccccc2C1=O | 28.9 µM (active) | inactive
Clc1ccc(C(c2ccc(Cl)cc2)C(Cl)Cl)cc1 | 5.96 µM (active) | –
CN(C)[C@@H]1C(=O)C(C(N)=O)=C(O)[C@@]2(O)C(=O)C3=C(O)c4c(O)cccc4[C@@](C)(O)[C@H]3C[C@@H]12 | – | inactive
CNC(=O)Oc1cccc2c1OC(C)(C)C2 | 49.6 µM (active) | inactive
Clc1ccc(C(c2ccc(Cl)cc2)C(Cl)(Cl)Cl)cc1 | 4.07 µM (active) and 6.5 µM (active) | –
[Cl-].[Cl-].[Hg+2] | 0.929 µM (active) | –
[O-][Cl+]O | – | inactive
ClC1=C(Cl)[C@]2(Cl)[C@H]3[C@H]([C@@H]4C=C[C@H]3C4)[C@@]1(Cl)C2(Cl)Cl | 6.69 µM (active) | –
